From PubChem BioAssay
Rows were chosen to be rich in hits. Some 7.9% of all compounds tested hit in one or more screens of this group.
HCMV antiviral: qHTS Assay for inhibitors of the human cytomegalovirus (HCMV); AID 1259415, 2018; activity change, negative = inhibition, % at 57.5 µM; actives 4.5% (n = 410,000); HFF cells, HCMV-luciferase reporter, 72 h; active compounds read low; in the data active = activity change below about -60%; inconclusive = no clear call, values can overlap the other calls; inactive = above about -39%
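Inhibition of viral replication was scored as loss of reporter luminescence in HFFs infected with HCMV-luciferase (MOI 1 PFU/cell) for 72 h; compounds tested at 2 doses, normalized to buffer and Salinomycin controls.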
HCV inhibitor: qHTS Assay for Inhibitors of Hepatitis C Virus (HCV); actives 3.4% (n = 340,000); Potency, µM (doses to about 41.8 µM), for the others: top-dose activity change, negative = inhibition, usual class: inhibitors; AID 651820, 2012; Huh7.5.1 HCVcc-Cre infection, luciferase reporter, 44 h; active = well fitted inhibition curve with a large enough effect; inconclusive = small, poorly fitted or top-dose-only effect, or another doubt; inactive = no such curve, though single readings can be large or run the other way; also: potency is read from the fitted curve at half-maximal effect
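Whole-lifecycle infectious HCVcc-Cre system; cells 1,000/well, compound then virus (~0.5 moi) added 4 h after plating, 44 h culture. Luciferase read 15 sec following 15 min substrate incubation, room temp.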
MARV entry inh: qHTS for inhibitors of binding or entry into cells for Marburg Virus; Marburg virus pseudotyped entry inhibition, cell reporter; Potency, µM (titrated, usually from 37.8 µM), for inactives: at the top dose activity change, negative = inhibition, hits mostly inhibitors; actives 1.8% (n = 300,000); AID 540276, 2011; calls by dose curve; tested in HEK293 cells; also: potency is read from the fitted curve at half-maximal effect
FMDV antiviral: High Throughput Screening for Foot and Mouth Disease Virus Antivirals | FMDV antiviral cell-based qHTS | Potency, µM (series often up to 57.9 µM), for inactives: top-dose activity change, negative = inhibition, usual class: inhibitors | actives 1.2% (n = 410,000); calls by dose curve; tested in HEK293T cells; also: read-out not given here; potency is read from the fitted curve at half-maximal effect; nearly all actives have a fitted effect of over 45% in size
LASV entry inh: qHTS for Inhibitors of binding or entry into cells for Lassa Virus; Lassa virus pseudotype entry inhibition, cell reporter; Potency, µM (series often up to 37.9 µM), inactives show at the highest dose activity change, negative = inhibition, hits mostly inhibitors; actives 1.2% (n = 300,000); calls by dose curve; tested in HEK293 cells; also: potency is read from the fitted curve at half-maximal effect; nearly all actives have a fitted effect of over 50% in size
Numbers without * were called inactive; u = inconclusive; x = no result given; ! = not confirmed by another sample; [ ] = dose if it differs, or a comment. % is scaled to controls: 0 for no effect and ±100 for the full control effect.

SMILES | HCMV antiviral | HCV inhibitor | MARV entry inh | FMDV antiviral | LASV entry inh
CCC[C@H](CN[C@@H](CNC)[C@H](C)O)NCCc1ccc(OC)cc1 | 0.8 | -15.2% | x | 22.1% | x
CCc1ccc(/C=C/C(=O)c2cc(Br)ccc(=O)c2O)cc1 | -105.7* | u | u | -15.9% | u
COc1ccccc1NC(=O)C(=O)N/N=C/c1ccc([N+](=O)[O-])s1 | -26.7 | -16.3% | x | -19.1% | x
COc1ccc(Oc2cnc3ccccc3n2)cc1 | -63.1* | -20.2% | 5.3%[46.1 µM] | 41.8% | -2.9%
COc1cccc(C(=O)N/N=C/c2ccc(OC)c(COc3ccccc3C(N)=O)c2)c1 | -8.7 | u | x | -27.3% | x
Cc1ccc(C(=O)c2cn(Cc3c(F)cccc3Cl)c3nc(C)ccc3c2=O)cc1 | -9.0 | x | -1.8%[46.1 µM] | -26.7% | 9.2%[46.1 µM]
COc1ccc(C(=O)N2CCN(c3ccccn3)CC2)cc1[N+](=O)[O-] | -80.1* | -25.7% | -14.3%[46.1 µM] | -27.8% | -13.2%
COc1ccc(-c2c(C)oc3ccc(C)cc23)cc1 | -39.8 | 8.2% | -20.3% | -7.8% | 0.3%
CCCCCCCCN1C(=O)[C@H](CC(=O)NCc2cccs2)C[C@@]2(C(=O)OC)CC(C)(C)CC=C12 | 53.8 | x | x | -15.2% | x
Cc1cccc(CN2C(=O)/C(=C\c3ccc(C(=O)NCCN4CCOCC4)cc3)Sc3ccccc32)c1 | x | u | u | 39.8µM* | u
COc1cc(C2C(C#N)=C(N)Oc3cc(N)ccc32)cc(OC)c1OC (stereo not drawn) | -35.5 | -24.8% | 5.62µM* | 9.0% | u
CCC(C)NS(=O)(=O)c1ccc(S(=O)(=O)Nc2cc3c(cc2C(C)=O)OCO3)cc1 (stereo not drawn) | -25.6 | 14.1µM* | -7.9% | -1.8% | 19.7%
Nc1nc(CSc2nnnn2-c2ccccc2)nc(N2CCCc3ccccc32)n1 | -17.8 | 11.2µM* | u | 28.2µM* | u
Fc1ccccc1CNC(=S)Nc1cccc(C(F)(F)F)c1 | -78.5* | u | u | -5.5% | u
O=C(NCc1ccc(F)cc1)c1cccnc1C(=O)O | -30.4 | 6.4% | 2.1% | 1.6% | u
N#C/C(=N\Nc1cccc(Cl)c1)C(=O)c1ccccc1 | -86.7* | u | u | 18.5% | u
CCOC(=O)N1CCN(CC(O)COCCC23CC4CC(CC(C4)C2)C3)CC1 (stereo not drawn) | -61.9* | -2.5% | u | u | -18.4%
O=C(OCc1nnc(-c2ccc([N+](=O)[O-])cc2)o1)c1ccc(F)c(S(=O)(=O)N2CCOCC2)c1 | -67.1* | -3.7% | 6.1%[46.1 µM] | -12.6% | 0.8%
CCc1ccc(NC(=O)Cn2ccn(-c3ccc(C)c(C)c3)c(=O)c2=O)cc1 | 44.5 | x | x | 37.0% | 6.0%[46.1 µM]
Cc1ccc2c(c1)N=C(c1ccc(Cl)cc1)CO2 | -102.3* | -11.7% | u | 4.6% | -42.2%
Oc1c(Br)cc(Br)cc1C=Nc1cccc2ncccc12 | 56.3 | -29.7% | x | -16.8% | x
Cc1ccc(OC(C)C(=O)N2CC(=O)Nc3ccccc32)c(C)c1 (stereo not drawn) | 32.5 | 9.6% | -12.2%[46.1 µM] | 1.5% | 2.4%[46.1 µM]
O=C(c1cc(-c2ccncc2)nc2ccccc12)N1CCN(c2ccccn2)CC1 | 13.5 | -11.3% | u | -9.0% | -7.3%
COc1cc(-c2nnc(CSc3nnc(N)s3)o2)cc(OC)c1OC | 75.8 | -10.9% | -9.8% | -23.2% | -0.2%
S=C(c1ccc(-c2ccccc2)cc1)N1CCOCC1 | -83.5* | -3.9% | u | 3.5% | -2.5%[46.1 µM]
SMILES | HCMV antiviral | HCV inhibitor | MARV entry inh | FMDV antiviral | LASV entry inh
COc1ccc2c(c1)Cc1sc(NC(=O)c3ccc(Cl)cc3)nc1-2 | -63.2* | x | u | -18.8% | 3.1%[46.1 µM]
CO/N=C/C(C#N)=C/c1cc(C(=O)c2ccccc2)cn1C | -25.8 | 10µM* | u | -3.0% | u
Cn1nc(C(=O)NCc2ccc(F)cc2)c2c1-c1ccccc1S(=O)(=O)C2 | -34.3 | 14.1µM* | x | 0.0% | x
CC(C)C(=O)N1c2ncnn2C2(CCCCC2)[C@@H]2CCCC[C@@H]21 | -110.8* | x | 0.4%[46.1 µM] | -27.4% | 28.6%[46.1 µM]
CCC(C)Sc1ccc(-c2nc3ccc(C)cn3c2NCc2ccccc2)cc1OC (stereo not drawn) | x | 3.98µM* | x | 35.5µM* | x
COc1ccc(CCNC(=O)Cn2ncc3c(=O)oc4ccccc4c32)c(OC)c1 | 3.1 | x | 1.6%[46.1 µM] | -19.3% | -25.5%[46.1 µM]
Cc1noc(C)c1C(=O)N1CCC2(CC1)CCN(c1ncccn1)CC2 | x | x | x | -22.1% | x
CCN(CC)c1ccc(/C=N/NC(=O)c2cccc(S(=O)(=O)N3CCOCC3)c2)c(O)c1 | -75.0* | u | u | u | u
CCC1CCCCN1CCCNC(=O)c1cn(CC)c2ccc(S(=O)(=O)N(C)C3CCCCC3)cc2c1=O (stereo not drawn) | -69.1*! | u | -17.0%[46.1 µM] | 9.3% | 27.5%[46.1 µM]
O=C(Nc1ccc(F)cc1)N1CCN(c2nc3ccccc3s2)CC1 | u | u | -26.4% | 28.2µM* | -17.5%
CCN1CCN(c2c(/C=C3\SC(=S)N(Cc4ccco4)C3=O)c(C)c(C#N)c(=O)n2C)CC1 | -72.9* | 2.24µM* | 12.6µM* | -17.4% | u
Cc1cc(C(=O)c2ccc(Cl)cc2)c(NC(=O)CCl)s1 | -23.1 | u | u | 25.1µM* | -3.0%
CC(c1nc2ccccc2n1Cc1ccccc1)N1CCCCC1 (stereo not drawn) | -66.8* | 9.7% | u | u | -54.4%[46.1 µM]
CCCC(=O)N1c2ccccc2-c2nnc(SC)nc2OC1c1sccc1C (stereo not drawn) | 20.1 | x | -4.3%[46.1 µM] | -20.5% | -0.2%[46.1 µM]
CCC(=O)Nc1nc2ccccc2n1Cc1ccccc1 | -91.7* | u | u | 0.0% | u
COCCNC(=O)c1ccc(C)c(S(=O)(=O)Nc2ccc(C)cc2)c1 | -3.8 | 12.4% | -1.4% | 71.1% | 0.8%
C=CCNCCCCOc1ccccc1-c1ccccc1 | -29.7 | u | u | 1.3% | u
CCOC(=O)c1ccc(CN(Cc2ccc(F)cc2)S(=O)(=O)c2ccc(F)c(C(=O)Nc3cc(Cl)ccc3OC)c2)cc1 | -38.5 | x | x | -25.2% | u
COC(=O)CCc1c(C)[nH]c(C(=O)OCc2ccccc2)c1C | -0.4 | 1.8% | -12.8% | 26.8% | 7.08µM*
CCOC(=O)C1CCN(C(=O)Cn2ncc3c([nH]c4ccccc43)c2=O)CC1 | -68.1*! | 13.9% | 21.5%[46.1 µM] | -29.2% | 9.4%[46.1 µM]
CCN1CCN(CCc2nc3cc(NC(=O)COc4ccccc4)ccc3n2C)CC1 | -20.6 | -3.6% | -6.2%[46.1 µM] | 2.7% | 0.2%[46.1 µM]
CCn1nnnc1NC(=O)c1cc(Cl)c(OC)c(Cl)c1 | -62.9* | -10.1% | -4.9%[46.1 µM] | -14.1% | -3.0%[46.1 µM]
CC(C)(C)c1ccc(OCC(=O)O)cc1 | -28.5 | 14.9% | u | 17.7% | 10.4%
Cc1cccc2cc(C#N)c(N3CCN(C)CC3)nc12 | -30.5 | 10µM* | -16.0% | -1.1% | -4.1%
CCCCn1c(-c2csc3ccccc23)n[nH]c1=S | -15.9 | 3.2% | 17.8% | -4.3% | 9.4%
Nc1ccc(-c2cc3ccccc3c(=O)o2)cc1 | -61.8* | u | x | u | x
